Screening results as filed in PubChem.
AMA1 RON2 block: qHTS for Inhibitors of AMA1-RON; Towards Development of Antimalarial Drug Lead: Primary Screen; Plasmodium falciparum AMA1 (3D7) - RON2 peptide interaction; AlphaScreen AMA1-biotinylated RON2 peptide binding; Potency, µM (doses to about 58.2 µM), without a hit: top-dose activity change, negative = inhibition, usual class: inhibitors; hit rate 0.2% among 360,000; AID 720542, 2013;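 further: 0% = vehicle wells and -100% = peptide control; nearly all actives have a fitted effect of over 45% in size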
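AMA1 (3D7) with his tag at 25 nM final met compounds first, then biotinylated RON2 peptide at 25 nM; detection used donor plus acceptor beads, 10 µg/mL apiece, read by AlphaScreen after 30 min at room temperature.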
Sm TGR block: qHTS Assay for the Inhibitors of Schistosoma Mansoni Peroxiredoxins; Schistosoma mansoni thioredoxin glutathione reductase (TGR), Q962Y6; purified TGR, DTNB reduction, TNB absorbance 405 nm; Potency, µM (titrated, usually from 114 µM), without a hit: at the highest dose activity change, negative = inhibition, most hits filed as inhibitors; hit rate 3% among 360,000; further: on the % scale 0 is the no-effect control and ±100 the full control effect; nearly all actives have a fitted effect of over 60% in size
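Kinetic colorimetric format: TGR-catalysed, NADPH-driven DTNB reduction monitored via TNB absorbance. Enzyme dispensed at 20 nM; compound exposure 15 min at room temperature before reaction start.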
NS1 function inh: qHTS Assay for Inhibitors of Influenza NS1 Protein Function. Potency, µM (series often up to 46.1 µM), for the others: at the top dose activity, positive = more growth. hit rate 0.4% among 270,000; calls by dose curve; further: actives are rising curves; nearly all actives have a fitted effect of over 50% in size
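Compounds were scored for reversing the slow growth caused by influenza A NS1 in S. cerevisiae, measured by optical density at 600 nm. Assay medium contained 2% galactose at pH 6.0; NS1-free yeast of the same strain were the positive control.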
Pf growth 96h: Primary qHTS for delayed death inhibitors of the malarial parasite plastid, 96 hour incubation; P. falciparum luciferase reporter growth, 96 h; Potency, µM (highest dose often 28.7 µM), without a hit: at the highest dose activity change, negative = inhibition, hits mostly inhibitors; hit rate 6.9% among 320,000; further: on the % scale 0 is the no-effect control and ±100 the full control effect
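Luminescence readout: decreased luciferase signal marks inhibited growth of reporter-expressing P. falciparum in infected red cells (2% hematocrit, 0.05% parasitemia final), exposed to compound two generations (96 h, 37 C, 5% CO2).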
Pf growth 48h: Primary qHTS for delayed death inhibitors of the malarial parasite plastid, 48 hour incubation | hit rate 5.9% among 310,000 | Potency, µM (top dose mostly 28.7 µM), for inactives: top-dose activity change, negative = inhibition, actives largely listed as inhibitors | P. falciparum luciferase growth in erythrocytes, 48 h | AID 504832, 2011; further: on the % scale 0 is the no-effect control and ±100 the full control effect
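Read-out is firefly luciferase luminescence from an integrated reporter in P. falciparum, so falling signal marks reduced parasite growth. Infected erythrocytes were at 2% hematocrit and 0.1% parasitemia (final) in Albumax-supplemented RPMI 1640.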
An asterisk follows results filed as active; [ ] = another dose, or the depositor's remark. Most compounds without a hit are left out; they make up all but 11% or so of the library. Unless noted, the call rests on the fitted dose curve; in most records, active means well fitted curve in the direction sought with a large enough effect; inconclusive means small, poorly fitted or top-dose-only effect, or another doubt; inactive means no such curve, though single readings can be large; an effect the other way counts as inactive or inconclusive. Potency means the concentration at half of the fitted maximal effect.

`COc1ccccc1NS(=O)(=O)c1ccc2nc(CCl)[nH]c2c1` gave AMA1 RON2 block 2.6%, Sm TGR block 35.5µM*, NS1 function inh 2.6%, Pf growth 96h 4.8% and Pf growth 48h 9.3%.
For CCCc1cc(=O)[nH]c2nnc(SCC(=O)Nc3cccc(NC(C)=O)c3)n12 the results were AMA1 RON2 block 19.6%, Sm TGR block -1.3%, Pf growth 96h inconclusive and Pf growth 48h inconclusive.
Screening Cc1cccc(N2CCN(C(=O)c3cccc(N4CCCC4=O)c3)C(C)C2)c1 (centres undefined) returned AMA1 RON2 block 1.9%, Sm TGR block 0.0%, NS1 function inh 5.2%, Pf growth 96h inconclusive and Pf growth 48h inconclusive.
`Fc1ccc2c(c1)[C@H]1OCC[C@H]1[C@@H](c1ccco1)N2` gave AMA1 RON2 block -14.4%, Sm TGR block -25.2%, NS1 function inh -7.8%, Pf growth 96h -22.4% and Pf growth 48h 22.1%.
`O=C(C1CCC(CNc2c(N3CCCC3)c(=O)c2=O)CC1)N1CCc2ccccc21` (centres undefined) gave AMA1 RON2 block -0.2%, Sm TGR block 0.6%, NS1 function inh -2.7%, Pf growth 96h -6.7% and Pf growth 48h inconclusive.
`COc1ccc(CCNC(=O)c2ccc(N3CCCCS3(=O)=O)cc2)cc1OC` gave AMA1 RON2 block 5.0%, Sm TGR block -2.2%, NS1 function inh 0.8%, Pf growth 96h -2.0% and Pf growth 48h inconclusive.
`O=C(NCC(c1ccco1)S(=O)(=O)c1cccs1)c1ccccc1` (centres undefined) gave Sm TGR block 0.316µM*.
Screening C=CCN(c1ccccc1)S(=O)(=O)c1cccc(C(=O)NCC(c2ccccc2OC)N2CCCC2)c1 (centres undefined) returned AMA1 RON2 block -3.9%, Sm TGR block 2.2%, Pf growth 96h inconclusive and Pf growth 48h inconclusive.
For Cc1ccc(C(=O)NCCOC23CC4CC(CC(C4)C2)C3)cc1 the results were AMA1 RON2 block -0.4%, Sm TGR block 3.8%, NS1 function inh -21.8%, Pf growth 96h 2.08µM* and Pf growth 48h 2.94µM*.
Screening CC(C(=O)N1CCc2ccccc21)n1cccc1 (centres undefined) returned AMA1 RON2 block -18.0%, Sm TGR block -11.4%, NS1 function inh -0.3% and Pf growth 48h -11.0%.
Cc1ccc(-c2c(C)c(-c3ccc(F)cc3)nc(N)c2C#N)o1 was read as AMA1 RON2 block 6.6%, Sm TGR block 28.2µM*, NS1 function inh -0.2%, Pf growth 96h -1.1%[5.75 µM] and Pf growth 48h -5.8%.
`CCOC(=O)c1ccccc1NC(=O)c1c(C)oc2ncnc(N3CCOCC3)c12` gave Sm TGR block -1.1%.
`COc1ccc(C2=NN(CN3C(=O)C(=O)c4ccccc43)C(c3cccc([N+](=O)[O-])c3)C2)cc1` (centres undefined) gave AMA1 RON2 block -7.1%, Sm TGR block 3.9%, NS1 function inh 4.0%, Pf growth 96h -22.3% and Pf growth 48h inconclusive.
For NS(=O)(=O)c1cccc(NC(=O)c2ccc(NS(=O)(=O)c3cccc([N+](=O)[O-])c3)cc2)c1 the results were AMA1 RON2 block -15.4%.
O=C(Cc1cccs1)Nc1ccc(Cl)c(S(=O)(=O)N2CCOCC2)c1 was read as AMA1 RON2 block 4.0%, Sm TGR block 0.6%, Pf growth 96h inconclusive and Pf growth 48h 10.4µM*.
`COC(C(=O)Nc1ccnn1C1CCN(Cc2ccc(CO)o2)CC1)c1ccccc1` (centres undefined) gave AMA1 RON2 block 1.2%, Sm TGR block -17.1%, NS1 function inh 4.4%, Pf growth 96h 39.7% and Pf growth 48h 24.5%.
Screening COc1ccccc1C(c1nnnn1Cc1ccco1)N1CCN(c2cccc(C)c2C)CC1 (centres undefined) returned AMA1 RON2 block -16.2%, Sm TGR block -12.8%, NS1 function inh inconclusive, Pf growth 96h inconclusive and Pf growth 48h 3.29µM*.
Screening CC1CN(S(=O)(=O)c2cc(C(=O)NCCCN3CCCC3=O)ccc2Cl)CC(C)O1 (centres undefined) returned AMA1 RON2 block -9.2%.
Screening COc1ccc(Cn2c(=O)c3oc4ccccc4c3n(CC(=O)Nc3c(C)cccc3C)c2=O)cc1 returned Sm TGR block 4.3%.
Screening Oc1ccc(COC2CCCC2)c2cccnc12 returned Sm TGR block 17.8µM*, Pf growth 96h 8.28µM* and Pf growth 48h 1.31µM*.
Screening CCCNC(=O)c1cnn2c(C(F)F)cc(-c3ccccc3)nc12 returned Sm TGR block 4.0%.
CN(CC(=O)Nc1cc(S(=O)(=O)N2CCCC2)ccc1Cl)Cc1ccc2c(c1)OCO2 was read as AMA1 RON2 block -7.3%, Sm TGR block -17.0%, Pf growth 96h inconclusive and Pf growth 48h 8.28µM*.
`CCC/C(O)=C1\C(=O)CC(c2ccccc2)CC1=NCCc1c(C)[nH]c2ccc(C)cc12` (centres undefined) gave AMA1 RON2 block -4.5%, Sm TGR block 2.8%, NS1 function inh -9.5%, Pf growth 96h inconclusive and Pf growth 48h 1.85µM*.
For CCOc1ccccc1NC(=O)Cn1nc(-c2ccco2)ccc1=O the results were AMA1 RON2 block 15.1%, Sm TGR block 15.8µM*, NS1 function inh 3.1%, Pf growth 96h -2.9% and Pf growth 48h inconclusive.
Cc1cccc(Cn2c(C(C)O)nc3ccccc32)c1 (centres undefined) was read as AMA1 RON2 block -9.5%, Sm TGR block 0.4%, NS1 function inh -39.4%, Pf growth 96h inconclusive and Pf growth 48h -8.7%.
O=C(NC(=S)Nc1ccc(-c2ccc(CO)o2)cc1)c1cccs1 was read as AMA1 RON2 block 70.4%, Sm TGR block 8.91µM*, Pf growth 96h 19.2% and Pf growth 48h 143.7%.
`Cc1ccccc1NC(=O)CCS(=O)(=O)c1cccc2nonc12` gave AMA1 RON2 block 0.0%, Sm TGR block 7.1%, NS1 function inh 4.4%, Pf growth 96h -4.4% and Pf growth 48h -13.2%.
For CCOC(=O)Cc1csc(NC(=O)/C=C/c2cccc(Br)c2)n1 the results were AMA1 RON2 block -0.9%, Sm TGR block 1.5%, Pf growth 96h -24.2% and Pf growth 48h 9.28µM*.
Screening COc1ccccc1N1CCN(C(=O)Cn2cnc3sc(C)c(S(=O)(=O)N4CCC(C)CC4)c3c2=O)CC1 returned Sm TGR block 0.7%.
`COc1ccc(OC)c(S(=O)(=O)ON2C(=O)c3ccccc3C2=O)c1` gave AMA1 RON2 block 3.3%, Sm TGR block 0.631µM*, NS1 function inh 12.6%, Pf growth 96h 2.94µM* and Pf growth 48h 41.8%.
